# Measurements published in PubChem BioAssay AID588674 (Broad Institute, 2011).
# About 1,800 (0.5%) of roughly 360,000 compounds were called active. Only a selection was taken, and actives are over-represented in it overall. A number with no mark means an inactive call.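 The calls were made as follows: active = mean inhibition of at least 75% with every replicate also reaching 75%; inconclusive = mean inhibition at least 75% but some replicate below; inactive = mean inhibition below 75%.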
# Experiment: reduction of Shn3 3'UTR firefly luciferase signal, primary screen, Schnurri-3 inhibitor project, cell-based, Clone20 osteoblasts, set 2 (AID 588674);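 also: 0% = median of neutral control wells and 100% = pilot-screen positive control compound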
# Conditions: Clone20 osteoblast Shn3 3'UTR firefly luciferase, 24 h; at 12.5 µM; active compounds read high
row,SMILES,inhibition
1,COc1ccc(C(N)c2csc(NC(=O)Nc3cccc(C(F)(F)F)c3)n2)cc1 (stereo unspecified),11.3%
2,CC(=O)Nc1ccc(NC(=O)C(C)OC(=O)C2CC(=O)N(CCc3ccccc3)C2)cc1 (stereo unspecified),-14.3%
3,CN(C)S(=O)(=O)c1ccc(C(=O)NCC(C)(C)N2CCOCC2)cc1,23%
4,Cn1c(=O)c2c(SCC(=O)NCC3CCCO3)nc(CC(C)(C)C)nc2n(C)c1=O (stereo unspecified),-3.55%
5,Cc1ccc(C)c(Cn2nnc3c(=O)[nH]c(C(=O)Nc4ccc(F)cc4)nc32)c1,6.9%
6,O=c1c2ccccc2nc2n1C(CSCc1cccc(C(F)(F)F)c1)CS2 (stereo unspecified),92.5% (active)
7,C/C(=N/NC(=O)c1ccn(C)n1)c1ccncc1,-3.15%
8,CC(=O)Nc1ccc(N2C(=O)CCC2=O)cc1C,-1.51%
9,O=C(CCNS(=O)(=O)c1cccs1)N1CCN(c2ccc(F)cc2)CC1,-1.48%
10,C=C1C(=O)[C@]23C[C@H]1CCC2[C@@]1(C)C(C[C@@H]3O)[C@](C)(C(=O)O)CC[C@@H]1O (stereo partly specified),29.4%
11,O=C(CSC1=NS(=O)(=O)c2cc(F)ccc2N1)Nc1ccccc1F,-17.3%
12,C/C(N)=C(/C#N)C(=O)COC(=O)C1CCN(C(=O)c2ccc(Cl)cc2)CC1,3.42%
13,Cc1cc(C)cc(OCC(=O)Nc2ccc(S(=O)(=O)Nc3ccccn3)cc2)c1,6.49%
14,Cc1cccc(C)c1NC(=O)CN1CCN(c2ccc(F)cc2)CC1,-13.2%
15,COc1ccc(-c2cc(C(F)(F)F)n3nc(C(=O)N4CCOCC4)c(Cl)c3n2)cc1,6.42%
16,Cc1ccc(-n2c(SCC(=O)N/N=C/C=C/c3ccccc3[N+](=O)[O-])nc3ccccc3c2=O)cc1,1.32%
17,Cc1ccccc1NC(=O)Cc1nc(COC(=O)C(C)(C)Oc2ccc(Cl)cc2)cs1,-2.77%
18,O=C(C=CC(=O)Nc1ccc(F)cc1F)Nc1ccc(F)cc1F,12.7%
19,CC(CCc1ccccc1)NC(=O)COC(=O)c1ccc(F)cc1 (stereo unspecified),-0.45%
20,CCc1ccc(N2CC(O)=C(c3nc4ccccc4c(=O)[nH]3)C2=N)cc1,-17%
21,CCOc1c(Nc2cccc(Cl)c2)c(=O)c1=O,-16.6%
22,Cc1noc(C)c1S(=O)(=O)N(C)C[C@H]1Oc2c(NC(=O)Nc3ccc4c(c3)OCO4)cccc2C(=O)N([C@H](C)CO)C[C@@H]1C,17.8%
23,Cc1cc(=O)oc2cc(OCC(=O)N3CCN(c4ccc(F)cc4)CC3)c(Cl)cc12,4.64%

row,SMILES,inhibition
1,CCOC(=O)/C(=C\c1ccc([N+](=O)[O-])cc1)C(=O)c1cc(C(C)=O)c(Nc2ccccc2)s1,97.8% (active)
2,O=C(COc1ccc(-n2cnnn2)cc1)Nc1ccccc1Cl,1.66%
3,CCCCCCNC(=O)O[C@H]1CN(C(=O)OC(C)C)N(C(=O)OC(C)C)[C@@H]2CN(S(=O)(=O)c3ccc(C)cc3)C[C@]12O,-14.9%
4,Cn1cccc1Cc1nnc(SCC(=O)NCCc2ccccc2)n1-c1ccc(F)cc1,87.9% (active)
5,COc1ccc(C(=O)NCc2ccc(Cl)cc2)cc1S(=O)(=O)N1CCCC1,-1.61%
6,COc1ccc(C(C)(O)c2nc(-c3ccc(C)c(C)c3)cs2)cc1 (stereo unspecified),8.01%
7,COc1ccccc1N1CCN(C(=O)C2Cc3ccccc3CN2C(=O)c2ccco2)CC1 (stereo unspecified),-11.8%
8,CCOC(=O)c1cc(-c2ccccc2C)n(Cc2cc(C)no2)n1,4.57%
9,Nc1ncnc2c1ncn2[C@@H]1O[C@H](C(=O)NCC(F)(F)F)[C@@H](O)[C@H]1O,2.47%
10,CC(=O)CSc1nnc(CSc2ncccn2)n1C1CCCCC1,-0.19%
11,Clc1ccc(Cl)c(Oc2ccc(Oc3nc(Cl)ccc3Cl)cc2)n1,-2.29%
12,CCOc1ccc(-n2c(O)c(/C=N/Nc3nc(C)cc(C)n3)c3ccccc3c2=O)cc1,90.6% (active)
13,c1ccc(-c2nccc(-c3ccc(-n4cnc5ccccc54)cc3)n2)nc1,11.2%
14,O=C(CN1C(=O)NC2(CCOc3ccccc32)C1=O)NCc1ccc(F)cc1 (stereo unspecified),-2.61%
15,CCOC(=O)/C(=N\Nc1ccccc1[N+](=O)[O-])c1csc(Nc2ccccc2)n1,-7.96%
16,O=C(OCCN1C(=O)c2ccccc2C1=O)[C@@H]1CC(O)CN1S(=O)(=O)c1ccccc1[N+](=O)[O-] (stereo partly specified),-5.63%
17,C=CCC(CC=C)(C(N)=O)c1ccccc1,1.2%
18,COc1ccccc1NC(=O)CSc1nnc(Cc2cccn2C)n1-c1ccc(F)cc1,17%
19,Cc1ccc(-c2cn3cc(C)ccc3n2)cc1,89% (active)
20,CC1(C)C2CCC1(C)C(OC(=O)c1ccc(O)cc1)C2 (stereo unspecified),21.8%
21,NC(c1csc(NC(=O)Nc2cccc(C(F)(F)F)c2)n1)C1CCCCC1 (stereo unspecified),92% (active)
22,COCCCNC(=O)Cn1cc(C(=O)C2CC2)c2ccccc21,11.6%
23,COc1ccccc1NC(=O)C(C)OC(=O)c1ccc(-n2cnnn2)cc1 (stereo unspecified),1.76%

row,SMILES,inhibition
1,CC(CN1CCCCC1)OC(=O)c1ccccc1Cl (stereo unspecified),-3.13%
2,O=C(O)C1C2C=CC(O2)C1C(=O)Nc1ccccn1 (stereo unspecified),1.15%
3,CCCN(CC(=O)Nc1ccccc1OC)C(=O)CCC(=O)c1ccc(F)cc1,8.98%
4,CCCCCCCCCCOC(=O)Cn1c(COc2ccc(C)cc2)[n+](C)c2ccccc21,94.3% (active)
5,Cc1ccc(-c2nn(-c3ccc(F)cc3)cc2C(=O)NCC(c2cccs2)N2CCOCC2)cc1 (stereo unspecified),13.6%
6,COc1cc(SC)ccc1C(=O)Nc1nc(C)cs1,86.2% (active)
7,COc1ccc(Cc2nnc(N/N=C/c3ccccc3O)[nH]c2=O)cc1OC,91.1% (active)
8,COCc1c(C(=O)N/N=C\c2cccnc2)nnn1-c1nonc1N,9.7%
9,O=C(NCc1ccco1)C1(c2ccc(Cl)cc2)CCCC1,-21.5%
10,O=C(CCS(=O)(=O)c1ccc2c(c1)NC(=O)CS2)NCc1ccccc1Cl,-18.1%
11,COc1ccc(CC(N)c2csc(NC(=O)Nc3ccc(C(C)C)cc3)n2)cc1 (stereo unspecified),96.6% (active)
12,COc1ccc(NC(=O)C2Cc3c(-c4ccc5c(c4)OCO5)ccnc3O2)cn1 (stereo unspecified),15.8%
13,O=C(COC(=O)c1ccccc1SCC(=O)N1CCCC1)Nc1ccccc1OC(F)F,-12.8%
14,COc1cccc(/C=N/Nc2cc(C)nc(-c3ccccc3O)n2)c1O,86.9% (active)
15,CC1(C(=O)NS(=O)(=O)c2cccc(OC(F)F)c2)CCN1C(=O)C1CC1 (stereo unspecified),-7.16%
16,C[C@H]([C@@H](O)[C@@H](O)[C@@H](C)C(C)(C)C)[C@H]1CC[C@H]2C3CC[C@H]4C[C@H](OS(=O)(=O)O)[C@@H](OS(=O)(=O)O)C[C@]4(C)[C@H]3CC[C@]12C (stereo partly specified),-9.66%
17,COc1ccc(NC(=O)/C(Cl)=C(/Cl)S(=O)Cc2ccc(C)cc2)cn1 (stereo unspecified),96.6% (active)
18,N#Cc1ccc(S(=O)(=O)NCC(=O)OCC(=O)NCCc2ccccc2)cc1,1.43%
19,Cc1cccc(CS(=O)(=O)c2ncc(Cl)c(C(=O)Nc3ccc(F)cc3)n2)c1,95.8% (active)
20,Cc1ccc(NC(=O)CN2CCCCC2)c2c1CC(C)(C)O2,-24.2%
21,O=C(Cc1ccccc1)NNC(=O)C1CCN(c2ncccn2)CC1,-8.28%
22,CCOC(=O)c1cnc(-n2nc(C)cc2C)nc1NNc1cc(C)nc(-c2ccccc2)n1,92.1% (active)
23,CC(=O)/C(=N\Nc1ccc(Cl)cc1Cl)Sc1cccc2cccnc12,93% (active)

row,SMILES,inhibition
1,CN(C)C(=O)c1ccc2c(c1)C1C3CCC(C3)C1C(c1ccccc1)N2 (stereo unspecified),-19.2%
2,O=C(N/N=C\c1ccc(Br)cc1)c1ccc(Cn2cccn2)o1,-11.5%
3,CCCOC(=O)c1[nH]c2c(c1C)C(=O)CC(c1cc(OC)c(OC)c(OC)c1)C2 (stereo unspecified),83.2% (active)
4,Cc1cccc(NC(=O)CCN2CC(C)CC(C)C2)c1 (stereo unspecified),15.6%
5,CC(=O)Nc1ccc(NC(=O)CC2CCCC2)cc1,-25.4%
6,O=C1C=C(c2ccnc3cc(Cl)ccc23)C[C@@H](c2ccc3c(c2)OCO3)C1,85.5% (active)
7,O=C(CCl)Nc1ccc(Sc2ccc(NC(=O)CCl)cc2)cc1,96.4% (active)
8,Cc1c(Br)c([N+](=O)[O-])nn1CC(=O)Nc1sc2c(c1C(=O)OC(C)C)CCC(C)C2 (stereo unspecified),-5.32%
9,CC(=O)N1CCOc2ccc(S(=O)(=O)N3CCN(c4cccc(C(F)(F)F)c4)CC3)cc21,40.6%
10,COc1ccc(C(C#N)=C2C=CC(=NO)c3ccccc32)cc1,18.4%
11,O=C(CSc1cccc2cccnc12)N/N=C/c1cccnc1,20.8%
12,CC1=C(C(=O)N2CCOCC2)CC(CC(=O)NCc2ccco2)C(=O)N1Cc1ccc(F)cc1 (stereo unspecified),-16.3%
13,C[n+]1cc(-c2ccccc2)oc1-c1ccccc1,-76.7%
14,O=C(Nc1nnc(-c2ccc(F)cc2)s1)c1c(F)cccc1Cl,-31.5%
15,O=S(=O)(Nc1ccc(Oc2ncccn2)c(Cl)c1)c1ccc(F)cc1,-28.6%
16,Cn1nccc1C(=O)NC1CCCc2c1cnn2-c1ccc(F)cc1F (stereo unspecified),77.1%
17,COc1ccc2cc(C3=CC(=O)C[C@H](c4ccc5c(c4)OCO5)C3)ccc2c1,-45.2%
18,COc1cc2c(cc1OC)C(=O)NCC(C)(C)O2,9.62%
19,COc1ccccc1C(=O)Nc1ccnn1C1CCN(C(=O)C(C)(C)C)CC1,-5.61%
20,S=C(NN=Cc1ccccn1)Nc1ccccn1,67.3%
21,O=C(O)c1[nH]c2ccccc2c1C(c1cccc(O)c1)c1c(C(=O)O)[nH]c2ccccc12,0.858%
22,O=C(NCc1cccs1)c1ccc2c(c1)ncn2C1CCCC1,-25.6%
